This note sets out measurements from PubChem BioAssay (Tox21).

Values joined by “and” are separate entries in the source; they are usually repeats but may differ in a detail not shown here. Equal values may be shown once. Results filed as inconclusive are left out. A call without a number means that no potency is given here. More than one record can exist for a structure, and the calls need not agree. Active and inactive are the calls of the source. Unless noted, calls come from the whole dose curve; as a rule, active = well fitted curve in the direction sought with a large enough effect in the repeat runs; inconclusive = weak or mixed curves; inactive = no such curve, though single readings can be large; an effect the other way counts as inactive or inconclusive.

The nature of the first assay: qHTS assay for small molecule activators of the heat shock response signaling pathway - cell viability counter screen (AID 743209). Note: nearly all actives have a fitted effect of over 50% in size. Note: potency is the fitted concentration of half-maximal effect. To be noted: HSE-bla HeLa viability, CellTiter-Glo luminescence, 5 h; series mostly up to 62.6 µM; activity change, negative = cytotoxicity: at the top concentration. A digest of the protocol:
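Same-well multiplex: after 2.5 h room-temperature incubation with LiveBLAzer B/G substrate and fluorescence reading, CellTiter-Glo reagent was added to HSE-bla HeLa cells that had received compound for 5 h at 37 C; luminescence read after 30 min.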
(In qHTS, concentration-response curves come from the screen itself.)
For the compound `CCCCOCCOCCO`, the Potency result is “inactive”.

Consider `CC(C)(C)NC(=O)[C@H]1CC[C@H]2[C@@H]3CC[C@H]4NC(=O)C=C[C@]4(C)[C@H]3CC[C@]12C`, for which the Potency result is “inactive”.

As to `O=c1oc(=O)c2cc3c(=O)oc(=O)c3cc12`, the Potency entry is “inactive”.

`CN1C(C(=O)Nc2ccccn2)=C(O)c2ccccc2S1(=O)=O`: the Potency result is “inactive”.

On to `OCCO`, for which the Potency result is “inactive”.

In the case of `CC(CCC(=O)O)(c1ccc(O)cc1)c1ccc(O)cc1`, the Potency entry is “inactive”.

Consider `COc1ccc(OC)c(C(O)CNC(=O)CN)c1` (stereo unspecified), for which the Potency result is “inactive”.

Consider `CCCc1c(OCCCCc2nn[nH]n2)ccc(C(C)=O)c1O`, for which the Potency result is “inactive”.

As for `O=[N+]([O-])c1ccc2c(c1)Cc1ccccc1-2`, the Potency result is “inactive”.

For the compound `CC1=CCC(C(C)(C)O)CC1` (stereo unspecified), the Potency entry is “inactive”.

As for `CC(C)Oc1ccc2c(=O)c(-c3ccccc3)coc2c1`, the Potency result was “inactive”.

For the compound `O=C1c2cccc(O)c2C(=O)c2c(O)cccc21`, the Potency entry is “inactive”.

For `CC(C)=CCC/C(C)=C\CO`, the Potency entry is “inactive”.

For the compound `Cc1c(OCC(F)(F)F)ccnc1CS(=O)c1nc2ccccc2[nH]1` (stereo unspecified), the Potency entry is “inactive”.

Turning to `C[Si](C)(C)O[Si](C)(C)C`, the Potency result is “inactive”.

Take `CC(=O)O[C@]1(C(C)=O)CC[C@H]2[C@@H]3C=C(Cl)C4=CC(=O)[C@@H]5C[C@@H]5[C@]4(C)[C@H]3CC[C@@]21C`: the Potency result was “inactive”.

With `O=CCc1ccccc1`, the Potency result was “inactive”.

For the compound `c1ccc2sc(SSN3CCOCC3)nc2c1`, the “activity change, negative = cytotoxicity” value is -4.75% (inactive).

With `c1cc(-c2ccncc2)ccn1`, the Potency entry is “inactive”.

For the compound `CC(C)=CCCC(C)CCO` (stereo unspecified), the Potency entry is “inactive”.

On to `CCCC(=O)O`, for which the Potency result is “inactive”.

Take `c1ccc2cc(Nc3ccc(Nc4ccc5ccccc5c4)cc3)ccc2c1`: the Potency entry is “inactive”.

For the compound `CCCCC(CC)COC(=O)c1ccc(N(C)C)cc1` (stereo unspecified), the Potency entry was “inactive”.

In the case of `CC(=O)c1ccccn1`, the Potency result was “inactive”.

With `CCCCCCCCCCCO`, the Potency entry was “inactive and 43.6 µM (active)”.

Consider `CC(C)OC=O`, for which the Potency result was “inactive”.

With `COc1ccccc1/C=C/C=O`, the Potency entry is “inactive”.

With `O=C(O)c1ccccc1Nc1cccc(C(F)(F)F)c1`, the “activity change, negative = cytotoxicity” value is -5.11% (inactive).

With `O=CCCCC=O`, the Potency is 47.2 µM (active) and inactive.

Consider `O=C(c1ccccc1)c1ccccc1O`, for which the Potency result is “inactive”.

With `CCOCCOCCO`, the Potency entry is “inactive”.

Turning to `Nc1ccccc1N`, the “activity change, negative = cytotoxicity” value was 6.05% [at 81.1 µM] (inactive).

In the case of `COc1ccc(C(=O)CC(=O)c2ccc(C(C)(C)C)cc2)cc1`, the “activity change, negative = cytotoxicity” value is -6.5% (inactive).

`C[C@]12CC[C@H]3[C@@H](CCC4=CC(=O)CC[C@@]43C)[C@@H]1CC[C@@H]2C(=O)CO`: the Potency entry is “inactive”.

For the compound `CNCCCC12CCC(c3ccccc31)c1ccccc12`, the “activity change, negative = cytotoxicity” value was 5.25% (inactive).

`Nc1ccc(S(=O)(=O)Nc2cnc3ccccc3n2)cc1`: the Potency entry is “inactive”.

For the compound `Cc1ncc[nH]1`, the Potency entry was “inactive”.

As to `Brc1cc(Oc2cc(Br)c(Br)c(Br)c2Br)c(Br)c(Br)c1Br`, the Potency result was “inactive”.

The next assay in a line: qHTS assay for small molecule activators of the heat shock response signaling pathway (AID 743210; active = well fitted activation curve with a large enough effect in the signal ratio in the repeat runs, with a control signal flat, not every such curve was filed as active; the % refers to the signal ratio;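 note: HeLa cells with beta-lactamase reporter driven by heat shock elements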). To be noted: HeLa HSE-bla reporter, beta-lactamase ratio, 5 h; series mostly up to 62.6 µM; activation: at the top concentration. In outline:
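Activation of heat shock element-controlled beta-lactamase expression is measured in HeLa cells by LiveBLAzer FRET fluorescence, with compound exposure lasting 5 h at 37 C and substrate loading 2.5 h at room temperature.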
Regarding `CCCCOCCOCCO`, the Potency entry is “inactive”.

In the case of `CC(C)(C)NC(=O)[C@H]1CC[C@H]2[C@@H]3CC[C@H]4NC(=O)C=C[C@]4(C)[C@H]3CC[C@]12C`, the Potency entry was “inactive”.

For the compound `O=c1oc(=O)c2cc3c(=O)oc(=O)c3cc12`, the Potency result is “inactive”.

On to `CN1C(C(=O)Nc2ccccn2)=C(O)c2ccccc2S1(=O)=O`, for which the Potency entry was “inactive”.

With `OCCO`, the Potency result was “inactive”.

In the case of `CC(CCC(=O)O)(c1ccc(O)cc1)c1ccc(O)cc1`, the Potency entry is “inactive”.

As for `COc1ccc(OC)c(C(O)CNC(=O)CN)c1` (stereo unspecified), the Potency result was “inactive”.

Consider `CCCc1c(OCCCCc2nn[nH]n2)ccc(C(C)=O)c1O`, for which the Potency entry was “inactive”.

For the compound `O=[N+]([O-])c1ccc2c(c1)Cc1ccccc1-2`, the Potency result was “inactive”.

`CC1=CCC(C(C)(C)O)CC1` (stereo unspecified): the Potency result is “inactive”.

As to `CC(C)Oc1ccc2c(=O)c(-c3ccccc3)coc2c1`, the Potency entry was “inactive”.

As to `O=C1c2cccc(O)c2C(=O)c2c(O)cccc21`, the Potency entry is “inactive”.

Consider `C[Si](C)(C)O[Si](C)(C)C`, for which the Potency entry is “inactive”.

`CC(=O)O[C@]1(C(C)=O)CC[C@H]2[C@@H]3C=C(Cl)C4=CC(=O)[C@@H]5C[C@@H]5[C@]4(C)[C@H]3CC[C@@]21C`: the Potency result was “inactive”.

In the case of `O=CCc1ccccc1`, the Potency entry was “inactive”.

Take `c1cc(-c2ccncc2)ccn1`: the Potency result is “inactive”.

Consider `CC(C)=CCCC(C)CCO` (stereo unspecified), for which the Potency entry was “inactive”.

For `CCCC(=O)O`, the Potency entry is “inactive”.

Take `c1ccc2cc(Nc3ccc(Nc4ccc5ccccc5c4)cc3)ccc2c1`: the “activation” value was 1.63% (inactive).

For the compound `CCCCC(CC)COC(=O)c1ccc(N(C)C)cc1` (stereo unspecified), the Potency result was “inactive”.

Turning to `CC(=O)c1ccccn1`, the Potency entry is “inactive”.

As to `CC(C)OC=O`, the “activation” value is 0.567% (inactive).

Consider `C#C[C@]1(O)CC[C@H]2[C@@H]3CCC4=Cc5oncc5C[C@]4(C)[C@H]3CC[C@@]21C`, for which the “activation” value was 9.55% (inactive).

For `O=C(O)c1ccccc1Nc1cccc(C(F)(F)F)c1`, the “activation” value was 0.274% (inactive).

As for `O=CCCCC=O`, the Potency result was “inactive”.

Consider `O=C(c1ccccc1)c1ccccc1O`, for which the Potency entry is “inactive”.

Regarding `CCOCCOCCO`, the Potency result was “inactive”.

As for `Nc1ccccc1N`, the “activation” value was -0.521% [at 81.1 µM] (inactive).

As for `C[C@]12CC[C@H]3[C@@H](CCC4=CC(=O)CC[C@@]43C)[C@@H]1CC[C@@H]2C(=O)CO`, the Potency result is “inactive”.

In the case of `CNCCCC12CCC(c3ccccc31)c1ccccc12`, the “activation” value was -0.613% (inactive).

On to `Nc1ccc(S(=O)(=O)Nc2cnc3ccccc3n2)cc1`, for which the Potency entry is “inactive”.

In the case of `Cc1ncc[nH]1`, the Potency entry was “inactive”.

Consider `Brc1cc(Oc2cc(Br)c(Br)c(Br)c2Br)c(Br)c(Br)c1Br`, for which the “activation” value is 2.72% (inactive).

A short description of the next assay: qHTS assay to identify small molecule agonists of the peroxisome proliferator-activated receptor delta (PPARd) signaling pathway - cell viability counter screen (AID 743211). Note: nearly all actives have a fitted effect of over 55% in size. Note: potency is the fitted concentration of half-maximal effect. The note with it: PPARd-bla HEK293H viability, CellTiter-Glo luminescence, 17 h; series mostly up to 62.6 µM; activity change, negative = cytotoxicity: at the top concentration. In outline: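 Read-out: CellTiter-Glo luminescence, 30 min RT, measured in the same wells as the beta-lactamase reporter. Cells: GeneBLAzer PPAR delta UAS-bla HEK293H, 3000 cells/well, compound exposure 17 h at 37C.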
Take `CCCCOCCOCCO`: the Potency result was “inactive”.

In the case of `CC(C)(C)NC(=O)[C@H]1CC[C@H]2[C@@H]3CC[C@H]4NC(=O)C=C[C@]4(C)[C@H]3CC[C@]12C`, the Potency entry was “inactive”.

Take `CCCc1c(OCCCCc2nn[nH]n2)ccc(C(C)=O)c1O`: the Potency entry is “inactive”.

For the compound `CC1=CCC(C(C)(C)O)CC1` (stereo unspecified), the Potency result was “inactive”.

For `O=C1c2cccc(O)c2C(=O)c2c(O)cccc21`, the Potency entry is “inactive”.

Regarding `CC(C)=CCC/C(C)=C\CO`, the Potency result is “inactive”.

As to `C[Si](C)(C)O[Si](C)(C)C`, the Potency result is “inactive”.

As for `CC(=O)O[C@]1(C(C)=O)CC[C@H]2[C@@H]3C=C(Cl)C4=CC(=O)[C@@H]5C[C@@H]5[C@]4(C)[C@H]3CC[C@@]21C`, the Potency result is “inactive”.

For the compound `O=CCc1ccccc1`, the Potency result was “inactive”.

Turning to `CC(C)=CCCC(C)CCO` (stereo unspecified), the Potency result is “inactive”.

In the case of `CCCCC(CC)COC(=O)c1ccc(N(C)C)cc1` (stereo unspecified), the Potency result is “inactive”.

In the case of `CC(=O)c1ccccn1`, the Potency result is “inactive”.

Take `CCCCCCCCCCCO`: the Potency entry is “inactive and 43.6 µM (active)”.

For the compound `CC(C)OC=O`, the “activity change, negative = cytotoxicity” value is 14% (inactive).

Regarding `COc1ccccc1/C=C/C=O`, the Potency entry was “inactive”.

Turning to `O=C(O)c1ccccc1Nc1cccc(C(F)(F)F)c1`, the “activity change, negative = cytotoxicity” value is -0.478% (inactive).

On to `O=CCCCC=O`, for which the Potency result was “inactive”.

On to `O=C(c1ccccc1)c1ccccc1O`, for which the Potency entry is “inactive”.

In the case of `CCOCCOCCO`, the Potency entry is “inactive”.

With `Nc1ccccc1N`, the Potency entry was “inactive”.

In the case of `COc1ccc(C(=O)CC(=O)c2ccc(C(C)(C)C)cc2)cc1`, the “activity change, negative = cytotoxicity” value was -16.4% (inactive).

Consider `C[C@]12CC[C@H]3[C@@H](CCC4=CC(=O)CC[C@@]43C)[C@@H]1CC[C@@H]2C(=O)CO`, for which the Potency entry was “inactive”.

Regarding `Nc1ccc(S(=O)(=O)Nc2cnc3ccccc3n2)cc1`, the Potency entry is “inactive”.

On to `Cc1ncc[nH]1`, for which the Potency result is “inactive”.

Consider `Brc1cc(Oc2cc(Br)c(Br)c(Br)c2Br)c(Br)c(Br)c1Br`, for which the “activity change, negative = cytotoxicity” value was -3.96% (inactive).
